High-throughput results (PubChem)
Sampled rows, rich in hits. Any-hit rate of the full collection: about 3.2%.
TMEM16A act: mouse TMEM16A channel activation, primary screen; HEK293 TMEM16A/YFP-H148Q/I152L, iodide quench fluorescence; active compounds read low; B-score at 10 µM; 340,000 compounds, 0.3% hits; AID 623877;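 active = fluorescence-ratio B-score plate-corrected deviation score at least 3 library SD below zero, with starting fluorescence score within 5 deviations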;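 also: channel opened by trigger with iodide after compound preincubation; score built on the fluorescence ratio of max minus min over baseline; more negative score means more quench and so TMEM16A activation or potentiation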
CHT PAM: allosteric activators of human choline transporter CHT; B-score at 10 µM; AID 488977; CHT-expressing cells, membrane potential dye, choline EC20; active compounds read high; LV-AA mutant CHT in HEK293 cells; 310,000 compounds, 0.49% hits;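 active = initial fluorescence not abnormally high and integrated response B-score, plate-corrected, over 3 SD above library mean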
Rce1 inhib: yeast Ras-converting enzyme inhibition; Q03530; yeast membranes, quenched prenylated peptide cleavage fluorescence; calls only; 290,000 compounds, 0.27% hits; AID 2563;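 active = fall in fluorescence gain of 50% or more versus controls, with final raw signal at or below 3038400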;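 also: plate controls were neutral control wells for no effect and wells lacking membranes for full effect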
CHT inh: inhibitors of human choline transporter CHT; CHT-expressing cells, membrane potential dye, choline response; active compounds read low; B-score at 10 µM; 310,000 compounds, 0.86% hits; AID 488975;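 active = B-score over 3 SD under the library average, and starting fluorescence ratio not unusually high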;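 also: choline stimulus applied at its EC90 after an EC20 pre-addition; B-score computed on integrated fluorescence ratio after choline addition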
Kir21 inh: Kir2.1 (mouse) channel inhibition. HEK293-Kir2.1, FluxOR thallium flux fluorescence; active compounds read low. B-score at 10 µM. 310,000 compounds, 0.85% hits;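 active = fluorescence ratio B-score at or below minus 3 SD of library scores, with starting-brightness B-score within 2 SD, cut at about -4.2 in these data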;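 also: channel flux triggered by added potassium and thallium sulfate stimulus; B-score of peak minus minimum fluorescence over baseline after thallium stimulus; more negative B-score means stronger Kir2.1 block with less thallium influx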
TMEM16A inh: inhibitors of mouse TMEM16A calcium-activated chloride channel; Q8BHY3; HEK293 TMEM16A/YFP iodide influx fluorescence, ionomycin; normalized B-score (activity score, 25-100; higher = stronger inhibition) at 10 µM; 310,000 compounds, 1.2% hits; AID 588511;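 active = ratio plate-corrected score three or more library SD toward inhibition, starting fluorescence score within five deviations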;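 also: score derived from kinetic fluorescence span divided by baseline fluorescence per well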
* = called active by the depositor.

CCOC(=O)CNc1c(-c2ccc(OC)cc2)nc2ccc(Cl)cn12 was read as TMEM16A act inactive, CHT PAM inactive, Rce1 inhib inactive, CHT inh inactive, Kir21 inh 0.6 and TMEM16A inh inactive.
Screening CN=C(C)c1c(O)c2ccccc2oc1=O returned TMEM16A act inactive, CHT PAM inactive, Rce1 inhib inactive, CHT inh inactive, Kir21 inh -0.09 and TMEM16A inh inactive.
CCN(CC)S(=O)(=O)c1ccc(N2CCCC2)c(NC(=O)C2=NN(c3ccccc3)C(=O)CC2)c1 was read as TMEM16A act inactive.
`CCOC(=O)c1c(S(=O)(=O)N2CCCCC2C)c(C)n(C)c1C` (stereo not drawn) gave TMEM16A act inactive, CHT PAM inactive, Rce1 inhib inactive, CHT inh inactive, Kir21 inh -1.44 and TMEM16A inh inactive.
CC[C@H](C)/C=C/C1=CC2=C(Cl)C(=O)[C@@]3(C)OC(=O)C(C(=O)[C@H](C)[C@@H](C)O)=C3C2=CO1 was read as TMEM16A act inactive, CHT PAM inactive, Rce1 inhib inactive, CHT inh inactive, Kir21 inh -0.61 and TMEM16A inh 25*.
CCn1c(N)c(C(=O)NC)sc1=S was read as TMEM16A act inactive, CHT PAM inactive, Rce1 inhib inactive, CHT inh inactive, Kir21 inh 1.28 and TMEM16A inh 100*.
Screening Fc1ccc(CN2CCCN(Cc3nc(-c4ccc5c(c4)OCO5)no3)CC2)cc1 returned TMEM16A act inactive, CHT PAM inactive, Rce1 inhib inactive, CHT inh inactive, Kir21 inh -6.75* and TMEM16A inh inactive.
For Cc1ccc(S(=O)(=O)N2CCC(NC(=O)c3cccc(C)c3)CC2)cc1 the results were TMEM16A act -7.1*, CHT PAM inactive, Rce1 inhib inactive, CHT inh inactive, Kir21 inh -0.27 and TMEM16A inh inactive.
`COc1c(CC=C(C)C)cc(C2CC(=O)c3c(O)cc(O)cc3O2)c(CC=C(C)C)c1O` (stereo not drawn) gave CHT PAM inactive, Rce1 inhib inactive, CHT inh inactive, Kir21 inh 0.01 and TMEM16A inh 100*.
For Cc1cccc(N(C)S(=O)(=O)c2ccc(-c3cnc(C4CC4)o3)cc2)c1 the results were TMEM16A act inactive, CHT PAM 7.32*, Rce1 inhib inactive, CHT inh inactive, Kir21 inh 0.02 and TMEM16A inh inactive.
`Cc1ccc(S(=O)(=O)CCC(=O)c2ccc(O)cc2O)cc1` gave TMEM16A act inactive, CHT PAM inactive, Rce1 inhib inactive, CHT inh -5.16*, Kir21 inh -1.47 and TMEM16A inh inactive.
Screening Cc1ccc(S(=O)(=O)Oc2ccccc2-c2ccccc2)cc1 returned TMEM16A act -5.36*.
`Cc1ccsc1/C=N/NC(=O)c1nnn(-c2nonc2N)c1-c1ccccc1` gave TMEM16A act inactive, CHT PAM inactive, Rce1 inhib inactive, CHT inh inactive, Kir21 inh -0.58 and TMEM16A inh inactive.
Screening C=CCOc1ccccc1CN1CCC(Cc2ccccc2)CC1 returned TMEM16A act inactive, CHT PAM inactive, Rce1 inhib inactive, CHT inh inactive, Kir21 inh -4.27* and TMEM16A inh inactive.
For COc1ccc(-c2nnc(SCc3ccccn3)n2C)cc1 the results were TMEM16A act inactive, CHT PAM inactive, Rce1 inhib inactive, CHT inh inactive, Kir21 inh 0.04 and TMEM16A inh inactive.
Screening O=C(C1=C[C@H](C2CC2)C[C@H](OCc2ccc(CO)cc2)O1)N1CCN(Cc2ccc3c(c2)OCO3)CC1 returned TMEM16A act inactive, CHT PAM inactive, Rce1 inhib inactive, CHT inh -5.26*, Kir21 inh -0.62 and TMEM16A inh inactive.
Screening COc1ccccc1C(CNC(=O)c1cccc(S(=O)(=O)Nc2ccc(C)cc2)c1)N(C)C (stereo not drawn) returned TMEM16A act inactive, CHT PAM inactive, Rce1 inhib inactive, CHT inh inactive, Kir21 inh 0.98 and TMEM16A inh inactive.
`Cc1ccc(/C=C/C(=O)c2ccccc2)cc1` gave TMEM16A act inactive, CHT PAM inactive, Rce1 inhib inactive, CHT inh inactive, Kir21 inh 0.07 and TMEM16A inh inactive.
C=CCn1cc(C(=O)c2cc(Br)ccc2O)cc(C#N)c1=O was read as TMEM16A act inactive, CHT PAM inactive, Rce1 inhib inactive, CHT inh inactive, Kir21 inh -0.52 and TMEM16A inh inactive.
For COc1cc2c(cc1OC)-c1cc(N3CCc4ccccc43)nc(=O)n1CC2 the results were TMEM16A act inactive, CHT PAM inactive, Rce1 inhib inactive, CHT inh inactive, Kir21 inh 0.15 and TMEM16A inh inactive.
C/C(CCC1CC(C)(C)OC1=O)=N\NC(N)=S (stereo not drawn) was read as TMEM16A act inactive, CHT PAM inactive, Rce1 inhib inactive, CHT inh inactive, Kir21 inh 0.68 and TMEM16A inh inactive.
For COc1cccc(-c2c(C(=O)N/N=C/c3sccc3C)nnn2-c2nonc2N)c1 the results were TMEM16A act inactive, CHT PAM inactive, Rce1 inhib active, CHT inh inactive, Kir21 inh -0.82 and TMEM16A inh inactive.
Screening COc1ccc(-c2csc(/C(C#N)=C\c3ccc(O)c([N+](=O)[O-])c3)n2)cc1OC returned TMEM16A act inactive, CHT PAM inactive, Rce1 inhib inactive, CHT inh inactive, Kir21 inh -0.01 and TMEM16A inh 100*.
Screening OCCNCc1cccc(OCc2ccc(Cl)cc2)c1 returned TMEM16A act inactive, CHT PAM inactive, Rce1 inhib inactive, CHT inh inactive, Kir21 inh -8.71* and TMEM16A inh inactive.
CN(NS(=O)(=O)c1ccc(Cl)cc1)c1nc(C(F)(F)F)nc2ccccc12 was read as TMEM16A act inactive, CHT PAM inactive, CHT inh inactive, Kir21 inh 0.28 and TMEM16A inh 100*.
O=[N+]([O-])c1ccc(N2CCN(c3ccccc3)CC2)nc1 was read as TMEM16A act inactive, CHT PAM inactive, Rce1 inhib inactive, CHT inh inactive, Kir21 inh 0.15 and TMEM16A inh inactive.
Screening CCOc1ccc(/C=N/NC(=O)c2nnn(-c3nonc3N)c2COc2ccc(F)cc2)cc1 returned TMEM16A act -5.79*, CHT PAM inactive, Rce1 inhib inactive, CHT inh inactive, Kir21 inh -0.05 and TMEM16A inh inactive.
For O=S(=O)(Nc1ccc2c(c1)OCO2)c1ccc(Cl)cc1F the results were TMEM16A act inactive.
For CC(C)=CCc1c(O)cc2c(=O)c3ccc(O)cc3oc2c1O the results were TMEM16A act -7.03*, CHT PAM inactive, Rce1 inhib inactive, CHT inh inactive, Kir21 inh 0.22 and TMEM16A inh inactive.
